Measurements from the antibiotic and cytotoxicity screens of Wong et al. (2023).
Out of some 39,000 compounds screened, about 3,300 (8.5%) were called active. Many of the other results were omitted from the sample, so actives are more common in it than they were.

Each compound was assayed on HepG2 (assay: cytotoxicity call (relative viability < 0.9)). Conditions: 10 µM.

Compound	cytotoxicity call
COc1ccc(C#Cc2ccc([C@@H]3[C@H](CO)N4CCCCN(S(=O)(=O)c5cn(C)cn5)C[C@@H]34)cc2)cc1	active
C[C@@H]1CN([C@@H](C)CO)C(=O)c2cc(NC(=O)Nc3ccccc3)ccc2O[C@@H](C)CCCCO[C@@H]1CN(C)C(=O)Nc1cccc2ccccc12	inactive
C[C@H](CO)N1C[C@H](C)[C@H](CN(C)Cc2ccc(Oc3ccccc3)cc2)Oc2ccc(NC(=O)Nc3ccc(C(F)(F)F)cc3)cc2CC1=O	active
O=C(C[C@@H]1CC=CCCC(=O)OC[C@H](Cc2c[nH]c3ccccc23)NC1=O)N[C@H](CO)Cc1ccccc1	inactive
C[C@@H]1CCCCO[C@H](CN(C)Cc2ccc3c(c2)OCO3)[C@@H](C)CN([C@@H](C)CO)C(=O)c2cc(NC(=O)C3CCCCC3)ccc2O1	inactive
C[C@H](CO)N1C[C@H](C)[C@@H](CN(C)Cc2ccc(C(F)(F)F)cc2)Oc2ccc(NS(=O)(=O)c3ccc(Cl)cc3)cc2CC1=O	inactive
C[C@@H]1CN([C@@H](C)CO)C(=O)Cc2cc(NC(=O)C3CCCCC3)ccc2O[C@@H]1CN(C)S(=O)(=O)c1cn(C)cn1	inactive
O=C(O)C[C@@H]1CC[C@@H]2[C@H](COC[C@H](O)CN2S(=O)(=O)c2ccc(F)cc2)O1	inactive
C[C@H]1CN([C@@H](C)CO)C(=O)c2cccc(NS(C)(=O)=O)c2O[C@@H]1CN(C)C(=O)Nc1ccc(F)cc1	inactive
C[C@@H]1CN([C@@H](C)CO)C(=O)c2cc(NC(=O)Nc3ccc(C(F)(F)F)cc3)ccc2O[C@H]1CN(C)S(=O)(=O)c1ccc(F)cc1	inactive
COCC#Cc1ccc2c(c1)O[C@@H](CN(C)S(=O)(=O)c1ccc(C)cc1)[C@H](C)CN([C@@H](C)CO)S2(=O)=O	inactive
Cc1noc(C)c1S(=O)(=O)Nc1ccc2c(c1)C(=O)N([C@@H](C)CO)C[C@H](C)[C@H](CN(C)C(=O)Nc1ccc3c(c1)OCO3)O2	inactive
COc1ccccc1C#Cc1ccc2c(c1)O[C@@H](CN(C)Cc1cncnc1)[C@@H](C)CN([C@@H](C)CO)S2(=O)=O	inactive
COCC(=O)N1C[C@H](C)[C@H](OC)CN(C)C(=O)c2cc(NC(=O)c3ccc(F)cc3)ccc2OC[C@@H]1C	inactive
CO[C@@H]1CN(C)C(=O)c2cc(NC(=O)C3CC3)ccc2OC[C@H](C)N(C(=O)Cc2ccccn2)C[C@H]1C	inactive
Cc1noc(C)c1S(=O)(=O)Nc1ccc2c(c1)C(=O)N([C@@H](C)CO)C[C@H](C)[C@@H](CN(C)C(=O)Nc1ccc(C(F)(F)F)cc1)OCCCC[C@H](C)O2	active
Cc1noc(C)c1S(=O)(=O)Nc1ccc2c(c1)C(=O)N([C@@H](C)CO)C[C@H](C)[C@@H](CN(C)S(=O)(=O)c1ccc(F)cc1)O2	inactive
Cc1noc(C)c1S(=O)(=O)N(C)C[C@@H]1Oc2ccc(NS(=O)(=O)c3cn(C)cn3)cc2CC(=O)N([C@@H](C)CO)C[C@H]1C	inactive
C[C@@H]1CCCCO[C@H](CN(C)C(=O)Cc2ccccc2)[C@@H](C)CN([C@@H](C)CO)C(=O)c2cc(NC(=O)c3ccccc3)ccc2O1	inactive
C[C@@H]1CN([C@@H](C)CO)C(=O)c2cc(NC(=O)Nc3ccccc3)ccc2O[C@H]1CN(C)Cc1ccc(Oc2ccccc2)cc1	active
COCC#Cc1ccc([C@@H]2[C@H]3CN(C(=O)c4ccncc4)CC(=O)N3[C@H]2CO)cc1	inactive
COC(=O)/C=C/C(=O)O	inactive
C[C@H]1CN([C@@H](C)CO)C(=O)c2cccc(NC(=O)Nc3cccc4ccccc34)c2O[C@@H]1CN(C)S(=O)(=O)c1ccc(Cl)cc1	inactive
C[C@H]1CCCCO[C@H](CN(C)S(=O)(=O)c2ccc(Cl)cc2)[C@@H](C)CN([C@@H](C)CO)C(=O)c2cc(NC(=O)NC3CCCCC3)ccc2O1	inactive

Compound	cytotoxicity call
COc1cc2c(N3CCN(C(=O)Nc4ccc(OC(C)C)cc4)CC3)ncnc2cc1OCCCN1CCCCC1	inactive
COCC#Cc1cnc2c(c1)C(=O)N([C@@H](C)CO)C[C@@H](C)[C@@H](CN(C)C(=O)CCN1CCCCC1)O2	inactive
CC1(C)S[C@H]2[C@@H](NC(=O)[C@@H](NC(=O)N3CCN(S(C)(=O)=O)C3=O)c3ccccc3)C(=O)N2[C@@H]1C(=O)O	inactive
COc1ccccc1C#Cc1ccc2c(c1)O[C@H](CN(C)Cc1cccnc1)[C@H](C)CN([C@@H](C)CO)S2(=O)=O	inactive
C[C@@H]1CCCCO[C@@H](CN(C)S(=O)(=O)c2cccs2)[C@@H](C)CN([C@H](C)CO)C(=O)c2cc(NC(=O)c3ccccc3)ccc2O1	inactive
COCC(=O)Nc1ccc2c(c1)C(=O)N(C)[C@@H]1CC[C@H](CC(=O)NCc3ccccc3Cl)O[C@@H]1CO2	inactive
O=C(/C=C/c1ccc(O)c(O)c1)O[C@@H]1C[C@](O)(C(=O)O)C[C@@H](OC(=O)/C=C/c2ccc(O)c(O)c2)[C@H]1OC(=O)/C=C/c1ccc(O)c(O)c1	inactive
C[C@@H]1CCCCO[C@H](CN(C)Cc2ccccc2)[C@H](C)CN([C@@H](C)CO)C(=O)c2cc(NC(=O)Nc3cccc4ccccc34)ccc2O1	active
C[C@@H]1CN([C@H](C)CO)C(=O)Cc2cc(NC(=O)Nc3ccc(C(F)(F)F)cc3)ccc2O[C@@H]1CN(C)Cc1ccc(Oc2ccccc2)cc1	active
C[C@@H](NS(=O)(=O)C1CN(C(=O)OCc2ccccc2)C1)C(N)=O	inactive
COc1ccc(S(=O)(=O)Nc2ccc3c(c2)C(=O)N([C@H](C)CO)C[C@H](C)[C@H](CN(C)C(=O)Nc2ccc4c(c2)OCO4)OCCCC[C@H](C)O3)cc1	inactive
CNC(=O)Cn1c(=O)c2c(OC)ccnc2n(C)c1=O	inactive
C[C@H](CO)N1C[C@H](C)[C@@H](CN(C)C(=O)NC2CCCCC2)Oc2ccc(NC(=O)Nc3ccc(C(F)(F)F)cc3)cc2C1=O	inactive
C[C@@H]1CN([C@@H](C)CO)C(=O)c2cc(NC(=O)Nc3ccc(C(F)(F)F)cc3)ccc2O[C@@H]1CN(C)C(=O)Nc1ccccc1	inactive
C[C@H](CO)N1C[C@H](C)[C@H](CN(C)S(C)(=O)=O)Oc2ncc(Br)cc2C1=O	inactive
Cc1ccc(S(=O)(=O)Nc2ccc3c(c2)C(=O)N([C@@H](C)CO)C[C@@H](C)[C@@H](CN(C)C(=O)NC2CCCCC2)OCCCC[C@@H](C)O3)cc1	inactive
Cc1noc(C)c1S(=O)(=O)Nc1ccc2c(c1)C(=O)N([C@H](C)CO)C[C@@H](C)[C@@H](CN(C)C(=O)Nc1ccc(C(F)(F)F)cc1)OCCCC[C@@H](C)O2	active
C[C@@H]1CN([C@@H](C)CO)C(=O)c2cc(NC(=O)Nc3ccccc3)ccc2O[C@@H](C)CCCCO[C@@H]1CN(C)Cc1ccc(C(F)(F)F)cc1	active
COC(=O)Nc1nc2cc(C(=O)c3ccc(F)cc3)ccc2[nH]1	active
C[C@@H]1CN([C@@H](C)CO)C(=O)c2cc(NC(=O)Nc3ccc(C(F)(F)F)cc3)ccc2O[C@@H](C)CCCCO[C@@H]1CN(C)Cc1ccncc1	active
C[C@@H]1CCCCO[C@H](CN(C)S(C)(=O)=O)[C@@H](C)CN([C@@H](C)CO)C(=O)c2cc(NC(=O)Nc3ccc(C(F)(F)F)cc3)ccc2O1	inactive
O=C(C[C@H]1C=C[C@H](NC(=O)c2ccc(F)cc2)[C@H](CO)O1)NCc1ccncn1	inactive
C[C@H]1CN([C@@H](C)CO)C(=O)Cc2cc(NC(=O)CCC(F)(F)F)ccc2O[C@@H]1CN(C)Cc1ccc(-c2ccccc2)cc1	active
CCOC(=O)[C@@H]1C(Cc2ccccc2)=CN(CCc2ccc(OC)c(OC)c2)C(=O)N1c1ccc(OC)cc1	inactive

Compound	cytotoxicity call
CCS(=O)(=O)NCC[C@@H]1CC[C@@H](NC(=O)Cc2ccccn2)[C@@H](CO)O1	inactive
COc1ccc2c3c([nH]c2c1)[C@H](CO)N(C[C@]13CCN(CC1)CC1CCCC1)S(=O)(=O)c1cn(cn1)C	inactive
Cc1noc(C)c1S(=O)(=O)Nc1cccc2c1O[C@H](CN(C)S(=O)(=O)c1c(C)noc1C)[C@H](C)CN([C@@H](C)CO)C2=O	inactive
CN(C)CC(=O)N1CC(=O)N2[C@@H](CO)[C@@H](c3ccc(C#Cc4cccnc4)cc3)[C@@H]2C1	inactive
Cc1ccc(S(=O)(=O)Nc2ccc3c(c2)CC(=O)N([C@H](C)CO)C[C@H](C)[C@@H](CN(C)S(=O)(=O)c2c(C)noc2C)O3)cc1	inactive
Cc1ccc(OC(=O)n2c3ccccc3c3ccccc32)cc1	inactive
COc1cc(Nc2ncc3c(n2)-c2ccc(Cl)cc2C(c2c(F)cccc2OC)=NC3)ccc1C(=O)O	active
CO[C@@]12[C@H](COC(N)=O)C3=C(C(=O)C(C)=C(N)C3=O)N1C[C@@H]1N[C@@H]12	inactive
CN1CCC(=C2c3ccccc3Sc3ccccc32)CC1.O=C(O)C=CC(=O)O	active
C[C@H](CO)N1C[C@H](C)[C@@H](CN(C)S(=O)(=O)c2ccc(F)cc2)Oc2ncc(-c3ccncc3)cc2C1=O	inactive
CCOC(=O)N1CCC(O)CC1	inactive
O=C(C[C@@H]1CC[C@@H]2[C@H](COC[C@@H](O)CN2S(=O)(=O)c2ccc(Cl)cc2)O1)NCc1ccncn1	inactive
C[C@H]1CCCCO[C@H](CN(C)C(=O)Nc2ccccc2)[C@@H](C)CN([C@@H](C)CO)C(=O)c2cc(NS(=O)(=O)c3ccc(Cl)cc3)ccc2O1	inactive
CC(C)(C)OC(=O)CC[C@@]12N=C(c3ccc(OCCCO)cc3)O[C@@H]1c1ccccc1CN(C(=O)c1ccccc1)C2=O	active
CON=C(C(=O)NC1C(=O)N2C(C(=O)O)=C(C[N+]3(C)CCCC3)CSC12)c1csc(N)n1.[Cl-] (configuration not stated)	inactive
C[C@H]1CCCCO[C@@H](CN(C)CC2CCCCC2)[C@@H](C)CN([C@@H](C)CO)C(=O)c2cc(NS(=O)(=O)c3ccc(F)cc3)ccc2O1	inactive
CCOP(=O)(CC(=O)O[C@H]1[C@H](OC(=O)Nc2ccccc2-c2ccccc2)[C@H](OC(=O)Nc2ccccc2-c2ccccc2)[C@@H](OC)O[C@@H]1COC(=O)NCCCCCC(=O)NO)OCC	active
C[C@@H]1CN([C@@H](C)CO)C(=O)c2cc(NC(=O)Nc3cccc4ccccc34)ccc2O[C@H]1CN(C)C(=O)Nc1ccc(F)cc1	inactive
C[C@@H]1CN([C@H](C)CO)C(=O)c2cccc(NC(=O)C3CCCCC3)c2O[C@H]1CN(C)C(=O)Nc1cccc2ccccc12	inactive
C[C@@H]1CN([C@H](C)CO)C(=O)CCCn2nncc2CO[C@@H]1CN(C)C(=O)CCCN(C)C	inactive
Cc1ccc(S(=O)(=O)Nc2cccc3c2O[C@H](CN(C)Cc2ccc(Oc4ccccc4)cc2)[C@@H](C)CN([C@H](C)CO)C3=O)cc1	inactive
C[C@@H]1CCCCO[C@H](CN(C)S(=O)(=O)c2ccc(Cl)cc2)[C@@H](C)CN([C@@H](C)CO)C(=O)c2cc(NS(=O)(=O)c3ccc(F)cc3)ccc2O1	inactive
CC(=O)OC(C)C[N+](C)(C)C.[Cl-] (configuration not stated)	active
Cn1ccnc1C(=O)NCc1cnc2n1CCNCC2	inactive
